Assay results published in PubChem BioAssay (NCI).
This is part of a sample that, as a whole, favours compounds with a hit. Of some 83,000 tested, about 20% had one in any assay.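 Method: cells in 96-well plates; compound added at one concentration; 48 h incubation; percent growth measured; values under 10 scored active.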 Unmarked numbers belong to inactive results. Activity calls are given as the source filed them.

Tests used:
Test in all cases: NCI-60 one-dose screen, 48 h (100 = growth as untreated, 0 = no growth, -100 = all killed)
Settings in all cases: 10 µM unless noted
NCI-H23 lung = test system: NCI-H23 lung
NCI-H226 lung = test system: NCI-H226 lung
NCI-H322M lung = test system: NCI-H322M lung
HOP-62 NSCLC = test system: HOP-62 NSCLC
NCI-H460 lung = test system: NCI-H460 lung
HOP-92 NSCLC = test system: HOP-92 NSCLC
NCI-H522 lung = test system: NCI-H522 lung
A549/ATCC NSCLC = test system: A549/ATCC NSCLC
786-0 renal = test system: 786-0 renal
COLO 205 colon = test system: COLO 205 colon
DU-145 prostate = test system: DU-145 prostate
MALME-3M melanoma = test system: MALME-3M melanoma
MDA-MB-231 breast = test system: MDA-MB-231 breast
RXF 393 renal = test system: RXF 393 renal
SF-268 CNS = test system: SF-268 CNS
SF-295 CNS = test system: SF-295 CNS
SF-539 CNS = test system: SF-539 CNS
UACC-257 melanoma = test system: UACC-257 melanoma
M14 melanoma = test system: M14 melanoma
K-562 leukemia = test system: K-562 leukemia

SMILES | growth (NCI-H23 lung) | growth (NCI-H226 lung) | growth (NCI-H322M lung) | growth (HOP-62 NSCLC) | growth (NCI-H460 lung) | growth (HOP-92 NSCLC) | growth (NCI-H522 lung) | growth (A549/ATCC NSCLC) | growth (786-0 renal) | growth (COLO 205 colon) | growth (DU-145 prostate) | growth (MALME-3M melanoma) | growth (MDA-MB-231 breast) | growth (RXF 393 renal) | growth (SF-268 CNS) | growth (SF-295 CNS) | growth (SF-539 CNS) | growth (UACC-257 melanoma) | growth (M14 melanoma) | growth (K-562 leukemia)
CCOC(=O)N1CC1 | 107% | 104% | 105% | 99.8% | 107% | 53% | 92.4% | 99.9% | 102% | 91.3% | 110% | 108% | 99.2% | 106% | 98.6% | 97.8% | 103% | 101% | 96.5% | –
Nc1ccc2c(c1)oc1ccccc12 | 97.3% | 93.1% | 102% | 103% | 111% | 89.4% | 95.9% | 89% | 95.7% | 123% | 103% | – | 80.2% | 92.4% | 83.3% | 102% | 104% | 92.6% | 101% | 89.5%
COC(=O)[C@@H](NC(=O)c1cn(CCC2CCCCC2)c2ccccc12)C(C)(C)C | 76.4% | 58.6% | 83.7% | 61.8% | 79.3% | 63.4% | 63.7% | 64.8% | 73.5% | 96.4% | 81.7% | 106% | 70.1% | 83.9% | 68.5% | 60.2% | 88.1% | 73% | 59.4% | –
COC(=O)[C@@H](C)C[C@H](Cc1ccccc1)NC(=O)c1csc(CC[C@H](C(C)C)N(C)C(=O)[C@@H](NC(=O)[C@H]2CCCCN2C)C(C)C)n1 | 32.4% | 50.2% | 44.4% | 21.7% | 6.76% (active) | 52.8% | -12.9% (active) | 19% | 10.9% | -38.9% (active) | 10.8% | 61.2% | 14.2% | – | 27% | -6.82% (active) | -9.08% (active) | – | -13.3% (active) | 6.9% (active)
ClCCN(CCCl)c1ccc(/C=N\N=C\c2ccc(N(CCCl)CCCl)cc2)cc1 | 62% | 28.9% | 74.2% | 39.1% | 14.7% | 76.7% | 11.1% | 13.6% | 31.7% | 37.4% | 42.4% | 109% | 64.9% | – | 40.7% | 10.7% | 1.3% (active) | 31% | 12.9% | –
O=C1C=C(N2C3C4CCC(C4)C32)C(=O)C=C1c1ccccc1 (centres undefined) | 106% | 107% | 107% | 108% | 90.2% | 96.9% | 51% | 94.9% | 102% | 115% | 105% | 55.4% | 76.6% | – | 89.6% | – | 96.5% | 73.1% | 111% | 32.9%
CC1(C)N=C(N)N=C(N)N1c1ccc(CCC(=O)Nc2ccc(S(=O)(=O)F)cc2)c(Cl)c1 | 29.9% | 46.6% | 57.9% | 19.9% | 6.19% (active) | 33.7% | -0.414% (active) | -5.32% (active) | 20.6% | 45.3% | 40.2% | 83.1% | 51.7% | – | 28.1% | 30% | 11.9% | – | 23.4% | –
COc1cc([N+](=O)[O-])c2nc(C)ccc2c1[N+](=O)[O-] | 105% | 104% | 139% | 132% | 115% | 96.3% | 87.2% | 107% | 105% | 77.6% | 84.9% | 88% | 94.4% | 88.2% | 98% | 132% | 118% | 101% | 92.5% | –
O=C(O)C(Cl)(Cl)C(F)(F)F | 100% | 106% | 106% | 111% | 102% | 95.1% | 102% | 106% | 99.1% | 124% | 108% | 105% | 102% | – | 99.3% | 99.9% | 102% | 105% | 105% | –
CC(C)=CCC/C(C)=C/C=N\N=C(/N)N[N+](=O)[O-] | 97.6% | 99.3% | 95.9% | 87.2% | 110% | 89.8% | 47.7% | 97.4% | 80.4% | 103% | 102% | 93.5% | – | 122% | 93% | 101% | 89.2% | 107% | 102% | 95.9%
COC(=O)[C@@H](C)C[C@H](Cc1ccc(F)cc1)NC(=O)c1csc([C@@H](C[C@H](C(C)C)N(C)C(=O)[C@@H](NC(=O)[C@H]2CCCCN2C)C(C)C)OC(C)=O)n1 | 35.2% | 27.3% | 38% | 6.77% (active) | 6.06% (active) | 26.7% | -13.9% (active) | 16.6% | 13.2% | -68.8% (active) | 13.5% | 47% | 4.87% (active) | – | 27% | 8.69% (active) | -6.38% (active) | – | -5.96% (active) | 8.92% (active)
O=C([O][Hg][CH2]C1COCC([CH2][Hg][O]C(=O)c2ccccc2)O1)c1ccccc1 (centres undefined) | 90.2% | 106% | 110% | 127% | 106% | 77% | -53.3% (active) | 105% | 104% | -23.1% (active) | – | -80.5% (active) | 105% | 87.5% | 104% | 96.8% | 113% | -69.4% (active) | 71.7% | 4.71% (active)
COC(=O)[C@@H](C)C[C@H](Cc1ccc(F)cc1)NC(=O)c1csc([C@@H](C[C@H](C(C)C)N(C)C(=O)[C@@H](NC(=O)[C@H]2CCCCN2C)C2CC2)OC(C)=O)n1 | 36% | 43.2% | 39.7% | 12.2% | 7% (active) | 46.6% | -15.2% (active) | 20.1% | 13.5% | -73.1% (active) | 13.1% | 55.2% | 13.3% | – | 30.9% | 2.38% (active) | -4.81% (active) | – | 1.41% (active) | 9.43% (active)
Cc1sc2c(c1C)C(c1ccc(Cl)cc1)=N[C@@H](CC(=O)OC(C)(C)C)c1nnc(C)n1-2 | 28.5% | 71.8% | 37.3% | 36.8% | 39.9% | 21.2% | 2.71% (active) | 37.9% | 46% | 19.3% | 57% | 57% | 42.8% | – | 51% | 37.6% | 37.5% | 58.1% | 43% | –
COc1ccc(/C=C/c2cc(OC)c(OC)c(OC)c2)cc1NC(=O)/C=C/c1ccc(F)cc1 | 6.1% (active) | 36.6% | 55.5% | 24.9% | 14.6% | 93.1% | -8.36% (active) | 38% | 37.8% | -26.3% (active) | 10.1% | 42.7% | 56.1% | -19.1% (active) | 45.2% | -2.11% (active) | -0.885% (active) | 59.3% | 13.4% | –
C=C1[C@@H](C)[C@H]2[C@H](Cc3ccccc3)NC(=O)[C@]23[C@@H](O)/C=C/[C@@](C)(O)C(=O)[C@@H](C)C/C=C/[C@H]3[C@@H]1O | 68.2% | 50.4% | 92.2% | 5.91% (active) | 69.3% | -9.38% (active) | 28% | 37.7% | 20.1% | -17.8% (active) | 82.9% | 62.5% | 32.9% | – | 24.5% | 39.2% | 21.9% | – | 68.8% | 52%
